An excerpt weighted towards active compounds, which were near 2.8% of everything screened.
SENP8 block-1 = SENP8 protease inhibition; AID 2540; inhibition, % at 10 µM; purified SENP8, Z-RLRGG-aminoluciferin cleavage, luminescence; actives 1.2% (n = 330,000); Q96LD8; in the data active = inhibition above about 50%
Target sequence (Q96LD8 whole entry, looked up): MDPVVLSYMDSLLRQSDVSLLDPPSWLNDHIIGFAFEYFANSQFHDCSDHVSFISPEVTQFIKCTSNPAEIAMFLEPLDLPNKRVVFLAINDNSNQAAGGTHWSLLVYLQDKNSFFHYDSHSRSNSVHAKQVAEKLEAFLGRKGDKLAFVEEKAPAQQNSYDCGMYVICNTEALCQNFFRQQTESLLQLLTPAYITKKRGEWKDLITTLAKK
HSP90 refold inh = inhibitors of HSP90 luciferase refolding in rabbit reticulocyte lysate; luciferase refolding luminescence, 3 h; inhibition, % at 5.6 µM; actives 0.91% (n = 290,000);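 active = inhibition above the screen-wide mean plus 3 SD, computed separately per campaign, cut at about 16% in these data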;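 note: 0% = DMSO wells and 100% = 60 µM geldanamycin wells; inhibitors lower the luminescence because luciferase stays unfolded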
SENP6 block = inhibitors of human SENP6 protease; Q9GZR1; Recombinant SENP6 catalytic domain, aminoluciferin luminescence; inhibition, % at 10 µM; actives 1.8% (n = 330,000); AID 2599;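 active = inhibition above about 50% at the single tested dose, limit read from the data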;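 note: plate controls were DMSO wells with enzyme for no effect and DMSO wells lacking enzyme for full effect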
Target sequence (Q9GZR1 628-1112 limits assumed): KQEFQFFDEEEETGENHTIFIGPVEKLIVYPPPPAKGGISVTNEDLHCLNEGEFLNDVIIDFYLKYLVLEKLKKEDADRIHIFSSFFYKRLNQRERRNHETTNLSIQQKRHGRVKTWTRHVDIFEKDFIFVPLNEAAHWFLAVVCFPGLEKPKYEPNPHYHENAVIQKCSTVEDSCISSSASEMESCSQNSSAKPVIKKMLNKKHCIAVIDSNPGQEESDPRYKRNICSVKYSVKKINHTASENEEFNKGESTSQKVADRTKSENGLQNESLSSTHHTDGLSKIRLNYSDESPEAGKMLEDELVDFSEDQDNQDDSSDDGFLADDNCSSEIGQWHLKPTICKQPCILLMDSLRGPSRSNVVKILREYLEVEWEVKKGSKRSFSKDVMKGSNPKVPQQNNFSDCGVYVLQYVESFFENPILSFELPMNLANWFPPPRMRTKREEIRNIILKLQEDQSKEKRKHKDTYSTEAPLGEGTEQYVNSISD
SENP7 inh = SENP7 protease inhibition | Q9BQF6 | recombinant SENP7, Z-RLRGG-aminoluciferin luminescence, 40 min | inhibition, % at 5 µM | actives 1.5% (n = 330,000) | AID 434973;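 active = inhibition above about 50% at the single test dose, limit read from the data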;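 note: plate controls were DMSO with enzyme for no effect and no enzyme buffer wells for full effect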
SENP8 block-2 = inhibitors of human SENP8 protease; Q96LD8; recombinant SENP8, Nedd8 substrate fluorescence; inhibition, % at 20 µM; actives 0.64% (n = 360,000); in the data active = inhibition mostly above about 40%, no sharp cut-off; inactive = mostly below about 27%
SENP8 conf = human SENP8 inhibition, confirmed | shares compounds with SENP7 inh | Recombinant SENP8, Z-RLRGG-aminoluciferin luminescence, 60 min | inhibition, % at 12.5 µM | actives 40% (n = 6,200);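 active = mean inhibition across replicates above about 50%, limit read from the data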
SENP6 conf = human SENP6 inhibition, confirmed | shares compounds with SENP7 inh | recombinant SENP6, Z-RLRGG-aminoluciferin luminescence | inhibition, % at 12.5 µM | actives 58% (n = 6,200) | AID 488915
SENP7 conf = human SENP7 inhibition, confirmed; actives 69% (n = 6,200); AID 488917; inhibition, % at 12.5 µM; shares compounds with SENP7 inh; recombinant SENP7, Z-RLRGG-aminoluciferin luminescence, 40 min
Casp3 select = caspase-3 inhibition (SENP selectivity assay); purified caspase-3, Z-DEVD-aminoluciferin luminescence, 60 min; shares compounds with SENP7 inh; actives 60% (n = 6,200); AID 488918; inhibition, % at 12.5 µM;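 active = mean inhibition above about 50%, limit read from the data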;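 note: plate controls were enzyme with DMSO for no effect and wells without caspase-3 for full effect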
Luc interf = interferes with luciferase luminescence in SENP counter-screen; shares compounds with SENP7 inh; Pre-incubated SENP8/Z-RLRGG-aminoluciferin, luciferase luminescence interference; inhibition, % at 12.5 µM; actives 39% (n = 6,200);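 active = mean inhibition above about 50% when retested at one dose, limit read from the data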;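 note: plate controls were DMSO wells with completed reaction for no effect and substrate without enzyme for full effect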
An asterisk follows results filed as active; i = inactive; . = no result shown.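 Rule for the calls, unless noted: active = mean inhibition above about 50% in the one-dose retest (limit read from the data); inactive = the rest.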

SMILES	SENP8 block-1	HSP90 refold inh	SENP6 block	SENP7 inh	SENP8 block-2	SENP8 conf	SENP6 conf	SENP7 conf	Casp3 select	Luc interf
O=Nc1ccc(NOC(=O)c2ccccc2)cc1	-29.4	0.3	87.5*	45.8	19.4	14.7	-11.7	103.0*	14.7	8.0
O=C(O)c1ccc(NCc2nc3ccccc3n2Cc2ccccc2)cc1	-0.9	3.8	-24.9	1.0	14.2	.	.	.	.	.
Fc1ccc(-c2nc(-c3cnccn3)no2)c(Cl)c1	81.4*	4.6	87.7*	85.1*	13.1	85.4*	84.8*	96.5*	93.7*	49.5
Cc1ccccc1C(=O)Nc1ccc(Br)c(C)n1	42.6	-2.8	58.9*	66.1*	11.7	60.7*	61.5*	87.0*	65.2*	58.4*
COc1cc(C(=O)Nc2ccc3c(c2)OCCO3)ccc1OC(C)C	-16.8	-2.8	-13.1	-7.3	13.1	.	.	.	.	.
O=C1c2ccccc2COc2ccc(O)cc21	-13.6	-3.7	-17.5	-15.6	18.6	.	.	.	.	.
O=C(Nc1ccc(N2CCOCC2)cc1)c1cccc2ccccc12	1.4	-0.2	-16.3	3.1	10.4	.	.	.	.	.
O=S1(=O)C=C(N2CCCCC2)c2ccccc21	-3.3	6.8	11.7	5.6	5.5	.	.	.	.	.
COc1ccc(N=Cc2cc(Cc3ccccc3Cl)cc([N+](=O)[O-])c2O)cc1OC	22.1	2.5	44.9	10.1	30.6	.	.	.	.	.
C(=C\c1nnc(-c2cccs2)o1)/c1ccccc1	74.4*	8.7	80.8*	2.6	-274.9	14.9	60.7*	88.0*	65.3*	33.5
O=C(Nc1cccc(Br)c1)c1cc2ccccc2o1	88.8*	2.0	94.1*	-10.8	7.3	93.8*	94.0*	100.6*	82.3*	88.5*
CCOC(=O)CSC1=N/C(=C\c2ccc(OC)c(OC)c2)C(=O)N1C	-3.1	-0.1	-5.8	1.2	-91.3	.	.	.	.	.
Cc1ccccc1-c1nc2sc3c(c2c(=O)o1)CCC3	83.3*	1.3	87.7*	78.6*	-54.3	9.1	8.5	53.3*	37.5	7.1
O=c1cc(-c2ccc(Cl)cc2)[nH]c2ccccc12	-4.9	1.1	-13.8	-0.7	.	.	.	.	.	.
COc1ccc(/C=N/NC(=O)CNS(=O)(=O)c2ccccc2)cc1	5.9	.	-16.7	3.5	9.3	.	.	.	.	.
CCOC(=O)N1CCC(N2C(=O)c3ccccc3C2Nc2ccc(C)cc2)CC1 (stereo not drawn)	-0.3	-3.9	-4.4	-0.1	6.7	.	.	.	.	.
C/C(=N\OC(=O)c1ccc(Br)cc1)c1ccccn1	92.6*	-3.3	96.9*	97.1*	14.1	43.2	53.5*	44.3	46.3	11.5
COCCN(C(=O)COC(=O)CCOc1cc(C)ccc1C)c1c(N)n(Cc2ccccc2)c(=O)[nH]c1=O	.	.	.	.	1.3	.	.	.	.	.
Cc1c(C(=O)Nc2ccc3c(c2)OCO3)oc2ccccc12	58.4*	-1.5	70.3*	67.3*	2.2	75.0*	74.6*	92.5*	59.0*	64.6*
O=[N+]([O-])c1ccc(O)c(/C=N/Nc2ncnc3c2cnn3-c2ccccc2)c1	92.7*	-2.0	90.5*	93.4*	14.2	87.4*	90.7*	100.3*	43.2	2.9
O=C(Nc1ccc2c(c1)OCO2)c1cc(Cl)ccn1	77.0*	.	84.5*	80.9*	3.5	80.7*	80.1*	96.4*	88.4*	16.0
COc1cc(C(=O)Nc2nc(C)c(Cc3ccc4c(c3)OCO4)s2)cc(OC)c1OC	1.6	-3.0	5.6	-1.7	-79.4	.	.	.	.	.
COc1ccc(-c2cn3cc(C)ccc3n2)cc1OC	35.5	10.8	57.1*	15.9	-333.0	67.5*	64.8*	90.5*	88.9*	77.5*
Cc1cccc(NC(=O)c2cc3ccccc3o2)c1	86.6*	6.0	93.5*	93.9*	9.8	7.9	94.0*	101.4*	91.2*	92.4*
Cc1cc(C)cc(NC(=O)Nc2ccc3c(c2)CCC3)c1	-26.0	-1.2	7.2	21.4	3.2	.	.	.	.	.
SMILES	SENP8 block-1	HSP90 refold inh	SENP6 block	SENP7 inh	SENP8 block-2	SENP8 conf	SENP6 conf	SENP7 conf	Casp3 select	Luc interf
Cc1c(NC(=O)CSc2n[nH]c(-c3ccccc3)n2)c(=O)n(-c2ccccc2)n1C	3.2	-0.6	-3.9	5.0	8.1	.	.	.	.	.
O=C(C(c1ccccc1)C(O)c1ccccc1)N1CCOCC1 (stereo not drawn)	.	.	.	.	-0.6	.	.	.	.	.
CCc1n[nH]c2c1/C(=N\O)CC(C)(C)C2	-2.2	4.9	-16.7	-13.2	15.1	.	.	.	.	.
COc1cc(-c2nnc(-c3ccccc3)o2)cc(OC)c1OC	3.6	-0.3	-1.0	1.4	-493.9	.	.	.	.	.
CC(C)Cc1cc(C(=O)Nc2ccc(F)cc2F)no1	45.3	0.1	64.3*	56.3*	22.9	-8.5	47.4	82.3*	60.2*	5.3
CCOC(=O)c1c(CN(C)C)n(C)c2c(O)c(N=NC(N)=O)c3ccc(Br)cc3c12	34.3	9.7	67.8*	10.0	79.2*	16.1	40.0	28.0	7.5	1.4
COc1cccc2oc3ccc(C#Cc4ccccn4)cc3c(=O)c12	94.3*	16.6*	100.2*	100.2*	i	73.4*	90.3*	99.8*	91.1*	74.7*
O=C(N/N=C/c1ccccc1Cl)c1ccc(F)cc1	8.7	-2.3	69.2*	36.8	7.5	1.7	15.7	8.5	48.1	44.5
C/C(=N\NC(=O)c1ccccc1O)c1c(O)cc(C)oc1=O	61.7*	-3.1	81.3*	68.8*	-72.9	13.2	6.3	0.8	-3.2	-2.3
COc1ccc(Cn2c(O)c(C=Nc3ccc(OC)cc3)c3ccccc3c2=O)cc1	8.3	4.0	58.5*	33.0	-57.9	9.7	15.8	8.0	2.7	-7.9
O=C(c1ccc2c3n(nc2c1)-c1ccccc1CO3)N1CCOCC1	86.6*	.	92.9*	94.6*	-106.6	93.0*	93.3*	100.9*	97.7*	92.3*
CC(C)(Cc1ccccc1)/[N+]([O-])=C\c1ccc(C(F)(F)F)cc1	-16.1	.	-11.0	-9.8	7.1	.	.	.	.	.
O=c1oc(-c2cccs2)nc2sc3c(c12)CCCC3	73.8*	0.3	75.4*	89.4*	-36.6	47.4	49.0	45.7	70.4*	19.6
COc1ccc(/C=N/Nc2nccnc2Cl)cc1	94.7*	7.3	95.2*	96.7*	-105.5	97.8*	98.7*	103.0*	98.9*	96.9*
Cc1nc2oc3ccc(Cl)cc3c(=O)c2cc1C(=O)O	69.5*	-2.4	78.6*	79.3*	-114.0	81.7*	81.1*	96.2*	94.2*	76.1*
CC1(C)CC(=O)C(N=Nc2cccc([N+](=O)[O-])c2)=C(O)C1	16.2	1.7	25.3	45.2	20.4	.	.	.	.	.
COc1ccc(/C=C/C2=NN(C)C(=O)CC2)cc1	69.1*	-3.4	78.4*	83.4*	-1.7	80.9*	79.9*	93.9*	92.6*	80.1*

From PubChem
